# Records with an inconclusive call do not appear. The source made the active and inactive calls. The call rests on the fitted dose curve; in most records, active means well fitted inhibition curve with a large enough effect; inconclusive means small, poorly fitted or top-dose-only effect; inactive means flat fitted curve, though single readings scatter. Peptide text beside a SMILES is read from it. * marks the point of attachment. Cbz = O=C(OCc1ccccc1)*; CH2F = FC*
# System: CRL-7250
# Experiment: qHTS assay to identify novel small-molecules to repurpose for Merkel cell carcinoma treatment (AID 1296009); further: nearly all actives have a fitted effect of over 60% in size
# Conditions: MCC and control cell lines, CellTiter-Glo viability, 72 h; series mostly up to 92 µM; activity change, negative = cytotoxicity: at the top concentration
# Procedure, shortened: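 Viability readout: ATP luminescence (CellTiter-Glo) after 72 hr drug exposure at 37 degree celsius. Dose-response format was 8 points for NPC and 11 points for MIPE; data normalized to in-plate controls.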
row,Structure (SMILES),outcome
1,CC(C)CC(=O)OC[C@H]1O[C@@](COC(=O)CC(C)C)(O[C@H]2O[C@H](CO)[C@@H](O)[C@H](O)[C@H]2OC(=O)CC(C)C)[C@@H](OC(=O)CC(C)C)[C@@H]1O,inactive [at 17.4 µM]
2,CC1=CCC2C(C)(CO)CCCC2(CO)C1CO (centres undefined),inactive
3,C[C@@H]1CC[C@]2(C(=O)O[C@@H]3O[C@H](CO)[C@@H](O)[C@H](O)[C@H]3O)CC[C@]3(C)C(=CCC4[C@@]5(C)C[C@@H](O)[C@H](O)[C@](C)(C(=O)O)C5CC[C@]43C)[C@@H]2[C@]1(C)O (some centres undefined),inactive [at 17.4 µM]
4,CC#C[C@@H](CC(=O)O)c1ccc(OCc2ccc(CN3CCC4(C=Cc5ccccc54)CC3)s2)cc1,inactive
5,COC(=O)CC[C@H](NC(=O)[C@H](CC(C)C)NC(=O)OCc1ccccc1)C(=O)N[C@@H](Cc1cnc[nH]1)C(=O)N[C@@H](CC(=O)OC)C(=O)CF (Cbz-LE(OMe)HD(OMe)-CH2F),inactive [at 9.27 µM]
6,O=C1NC(Cc2c[nH]c3ccccc23)C(=O)NC1Cc1cnc[nH]1 (centres undefined),inactive
7,CC(=O)c1c(C)cc(O[C@@H]2O[C@H](CO)[C@@H](O)[C@H](O)[C@H]2O)cc1O,inactive
8,COC1CCCC/C(C)=C/C2C=C(C)C(C)C3C(CC(C)C)NC(=O)C23C(=O)C1 (centres undefined),inactive [at 17.4 µM]
9,CC(C)(OC1OC(CO)C(O)C(O)C1O)C1CCC(O)(CO)C2CC(=O)C(C)(O)C2C1 (centres undefined),inactive [at 17.4 µM]

# Reference: PubChem BioAssay (NCATS)
